Data as given in PubChem BioAssay (NCATS).
“And” between values parts separate entries of the source, which are not always exact repeats. Identical values can stand only once. Results filed as inconclusive are left out. The source made the active and inactive calls. Unless noted, the call rests on the fitted dose curve; in most records, active means well fitted curve in the direction sought with a large enough effect; inconclusive means small, poorly fitted or top-dose-only effect, or another doubt; inactive means no such curve, though single readings can be large; an effect the other way counts as inactive or inconclusive.

Experiments:
[1] = P-glycoprotein substrates identified in KB-8-5-11 adenocarcinoma cell line, qHTS therapeutic library screen (AID 1346987); further: nearly all actives have a fitted effect of over 65% in size; further: potency means the concentration at half of the fitted maximal effect
Procedure, shortened: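 Human cervical adenocarcinoma KB-8-5-11 cells, selected in colchicine to over-express P-gp and assayed without it, were exposed for 72 h to titrated compounds. An ATP-based luminescent viability signal gave AC50.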

[2] = Natriuretic polypeptide receptor (hNpr1) antagonism - Pilot counterscreen GloSensor control cell line (AID 1347045; calls by dose curve; further: series mostly up to about 38 µM)
Procedure, shortened: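 The SNP-driven cGMP luminescence signal (50 uM, 20 min, room temperature) was measured in GloSensor HEK293 control cells. Compounds were tested as a LOPAC titration series and preincubated for 30-50 min.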

[3] = target: Atrial natriuretic peptide receptor 1 (Homo sapiens) (UniProt P16066); assay: Natriuretic polypeptide receptor (hNpr1) antagonism - Pilot screen (AID 1347049; calls by dose curve;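 further: agonist-evoked cGMP luminescence read 20 min after hNppA addition; series mostly up to about 58 µM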)
Sequence of Atrial natriuretic peptide receptor 1 (Homo sapiens) (P16066 whole entry, looked up): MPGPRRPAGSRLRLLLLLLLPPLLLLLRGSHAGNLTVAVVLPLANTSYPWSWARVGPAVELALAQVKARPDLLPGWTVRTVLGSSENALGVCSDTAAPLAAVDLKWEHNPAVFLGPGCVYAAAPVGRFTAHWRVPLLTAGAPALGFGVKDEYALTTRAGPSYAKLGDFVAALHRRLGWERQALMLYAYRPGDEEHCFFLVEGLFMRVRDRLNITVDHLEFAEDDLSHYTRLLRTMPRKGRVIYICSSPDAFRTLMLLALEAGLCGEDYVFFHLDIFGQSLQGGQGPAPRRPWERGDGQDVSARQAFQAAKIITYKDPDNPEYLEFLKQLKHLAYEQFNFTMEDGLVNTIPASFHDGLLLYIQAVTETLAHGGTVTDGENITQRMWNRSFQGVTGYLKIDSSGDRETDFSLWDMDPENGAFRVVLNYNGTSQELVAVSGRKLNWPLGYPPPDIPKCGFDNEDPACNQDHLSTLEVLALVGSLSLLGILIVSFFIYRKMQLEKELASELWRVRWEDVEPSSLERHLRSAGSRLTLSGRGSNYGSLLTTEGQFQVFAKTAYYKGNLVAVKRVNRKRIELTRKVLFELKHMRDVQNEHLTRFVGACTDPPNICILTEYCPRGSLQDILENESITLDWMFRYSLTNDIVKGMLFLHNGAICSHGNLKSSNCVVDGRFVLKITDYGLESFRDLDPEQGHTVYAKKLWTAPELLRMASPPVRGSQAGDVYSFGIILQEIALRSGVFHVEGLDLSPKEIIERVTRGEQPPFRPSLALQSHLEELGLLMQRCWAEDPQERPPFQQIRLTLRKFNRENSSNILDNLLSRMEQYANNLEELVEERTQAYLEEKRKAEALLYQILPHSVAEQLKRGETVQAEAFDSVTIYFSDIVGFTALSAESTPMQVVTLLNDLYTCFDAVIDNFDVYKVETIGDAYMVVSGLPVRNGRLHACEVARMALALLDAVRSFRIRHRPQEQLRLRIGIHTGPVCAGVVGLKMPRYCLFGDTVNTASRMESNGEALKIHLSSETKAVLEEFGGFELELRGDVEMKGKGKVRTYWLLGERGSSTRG
Procedure, shortened: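 cGMP-sensor HEK293/hNpr1 cells, 1500/well, plated overnight at 37C. 2% GloSensor reagent, 2 h RT. Compound (23 nL pin transfer) 30 min RT, baseline luminescence pre-read. 0.1 nM hNppA, 20 min RT, post-read.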

[4] = target: Atrial natriuretic peptide receptor 2 (Homo sapiens) (UniProt P20594); assay: Natriuretic polypeptide receptor (hNpr2) antagonism - Pilot subtype selectivity assay (AID 1347050; calls by dose curve)
Sequence of Atrial natriuretic peptide receptor 2 (Homo sapiens) (P20594 whole entry, looked up): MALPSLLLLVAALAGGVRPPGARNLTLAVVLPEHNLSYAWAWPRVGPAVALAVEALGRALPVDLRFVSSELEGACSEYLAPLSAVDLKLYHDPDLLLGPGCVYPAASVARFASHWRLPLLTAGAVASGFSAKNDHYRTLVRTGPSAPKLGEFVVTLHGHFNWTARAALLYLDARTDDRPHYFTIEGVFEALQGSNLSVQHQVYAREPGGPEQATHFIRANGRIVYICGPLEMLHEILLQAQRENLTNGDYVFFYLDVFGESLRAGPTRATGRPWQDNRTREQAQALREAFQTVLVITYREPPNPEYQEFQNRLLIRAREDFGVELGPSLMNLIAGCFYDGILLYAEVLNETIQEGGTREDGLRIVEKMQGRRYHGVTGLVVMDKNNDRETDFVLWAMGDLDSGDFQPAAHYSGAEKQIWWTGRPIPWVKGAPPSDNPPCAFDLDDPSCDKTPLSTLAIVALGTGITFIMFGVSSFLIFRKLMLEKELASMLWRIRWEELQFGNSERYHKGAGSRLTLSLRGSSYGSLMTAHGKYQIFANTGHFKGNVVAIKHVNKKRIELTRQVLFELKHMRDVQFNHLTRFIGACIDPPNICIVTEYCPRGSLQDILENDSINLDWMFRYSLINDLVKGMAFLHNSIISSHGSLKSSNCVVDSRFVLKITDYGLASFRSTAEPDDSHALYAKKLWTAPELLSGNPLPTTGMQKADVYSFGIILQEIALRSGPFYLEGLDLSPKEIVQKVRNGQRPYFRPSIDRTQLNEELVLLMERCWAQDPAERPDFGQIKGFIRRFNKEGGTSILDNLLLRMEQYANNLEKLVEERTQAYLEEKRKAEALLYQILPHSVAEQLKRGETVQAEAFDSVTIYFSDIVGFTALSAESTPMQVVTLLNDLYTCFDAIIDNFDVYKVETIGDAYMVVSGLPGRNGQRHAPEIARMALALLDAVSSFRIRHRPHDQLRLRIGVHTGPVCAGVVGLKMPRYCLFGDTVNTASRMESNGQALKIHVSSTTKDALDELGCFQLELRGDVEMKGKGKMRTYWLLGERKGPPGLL
Procedure, shortened: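 Luminescence from a genetically encoded cGMP luciferase biosensor in hNpr2-expressing HEK293 cells is read before and 20 min after adding 1 nM hNppC. Test compounds, in interplate 1:5 titrations, are added 30-50 min ahead of the agonist.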

[5] = NS1 protein of Zika virus - qHTS assay to identify small molecule inhibitors in human HEK 293 cells (AID 1347053); further: series mostly up to about 46 µM; nearly all actives have a fitted effect of over 55% in size
Procedure, shortened: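 TR-FRET signal from two anti-ZIKV NS1 antibodies quantified NS1 in HEK 293 cells 24 h after MR766 infection at MOI = 0.5; compounds were added 1 h before virus. Uninfected cells and infected cells defined the NS1 normalization range.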

[6] = target: T1, Tyrosine-protein phosphatase non-receptor type substrate 1 (Homo sapiens) + Leukocyte surface antigen CD47 (Homo sapiens) (UniProt P78324+Q08722); assay: CD47-SIRPalpha protein protein interaction - LANCE assay qHTS validation (AID 1347057; active means well fitted curve in the direction sought with a large enough effect in the signal ratio, with a control signal flat, not every such curve was filed as active; the % refers to the signal ratio; further: series mostly up to about 38 µM)
T1 sequence (P78324 whole entry, looked up, the tested form may be a part): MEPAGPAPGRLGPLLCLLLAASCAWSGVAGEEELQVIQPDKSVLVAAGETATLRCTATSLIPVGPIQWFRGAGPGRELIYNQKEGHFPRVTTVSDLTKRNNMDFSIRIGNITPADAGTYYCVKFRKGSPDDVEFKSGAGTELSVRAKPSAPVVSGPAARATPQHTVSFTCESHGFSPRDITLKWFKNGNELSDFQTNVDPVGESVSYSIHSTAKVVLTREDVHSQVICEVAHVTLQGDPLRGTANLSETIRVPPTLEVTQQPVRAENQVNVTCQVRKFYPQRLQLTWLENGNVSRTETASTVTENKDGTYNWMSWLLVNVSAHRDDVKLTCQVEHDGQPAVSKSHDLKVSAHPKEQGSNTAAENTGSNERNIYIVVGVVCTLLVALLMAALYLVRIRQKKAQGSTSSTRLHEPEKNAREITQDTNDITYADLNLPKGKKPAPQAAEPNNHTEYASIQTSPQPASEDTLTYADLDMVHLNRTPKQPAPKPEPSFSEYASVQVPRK
T1 sequence (Q08722 whole entry, looked up, the tested form may be a part): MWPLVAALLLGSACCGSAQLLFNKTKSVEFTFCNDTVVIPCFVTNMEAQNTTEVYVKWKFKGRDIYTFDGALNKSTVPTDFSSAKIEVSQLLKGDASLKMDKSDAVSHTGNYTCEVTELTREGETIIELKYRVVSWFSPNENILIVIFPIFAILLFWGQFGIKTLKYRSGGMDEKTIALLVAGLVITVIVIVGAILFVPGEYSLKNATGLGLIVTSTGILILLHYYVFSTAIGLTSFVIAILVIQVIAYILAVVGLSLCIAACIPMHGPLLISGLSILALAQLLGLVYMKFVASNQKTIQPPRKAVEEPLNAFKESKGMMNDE
Procedure, shortened: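 Inhibition of soluble CD47/SIRPalpha ectodomain association by titrated compounds, measured as 665/615 nm time-resolved FRET ratio after sequential 30 min room-temperature incubations.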

[7] = target: T1, Tyrosine-protein phosphatase non-receptor type substrate 1 (Homo sapiens) + Leukocyte surface antigen CD47 (Homo sapiens); assay: CD47-SIRPalpha protein protein interaction - HTRF assay qHTS validation (AID 1347058; active means well fitted curve in the direction sought with a large enough effect in the signal ratio, not every such curve was filed as active; the % refers to the signal ratio; further: series mostly up to about 38 µM)
Procedure, shortened: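 Soluble extracellular domains (6His-CD47, Avi-tag-biotinylated SIRPalpha) in PBS pH 7.4 with 0.05% IGEPAL CA-630. Compounds were preincubated 30 min at RT with CD47 and anti-His-Eu, then SIRPalpha and SAV-XL665 were added. TR-FRET 665/615 ratio.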

[8] = target: Parathyroid hormone/parathyroid hormone-related peptide receptor (Homo sapiens) (UniProt Q03431); assay: qHTS for PTHR1 Agonists: Optimization Screen against the NCGC LOPAC library (AID 1347079);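 further: GloSensor cAMP luminescence in HEK-293 GP2 cells expressing human PTHR1 with IBMX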
Sequence of Parathyroid hormone/parathyroid hormone-related peptide receptor (Homo sapiens) (Q03431 whole entry, looked up): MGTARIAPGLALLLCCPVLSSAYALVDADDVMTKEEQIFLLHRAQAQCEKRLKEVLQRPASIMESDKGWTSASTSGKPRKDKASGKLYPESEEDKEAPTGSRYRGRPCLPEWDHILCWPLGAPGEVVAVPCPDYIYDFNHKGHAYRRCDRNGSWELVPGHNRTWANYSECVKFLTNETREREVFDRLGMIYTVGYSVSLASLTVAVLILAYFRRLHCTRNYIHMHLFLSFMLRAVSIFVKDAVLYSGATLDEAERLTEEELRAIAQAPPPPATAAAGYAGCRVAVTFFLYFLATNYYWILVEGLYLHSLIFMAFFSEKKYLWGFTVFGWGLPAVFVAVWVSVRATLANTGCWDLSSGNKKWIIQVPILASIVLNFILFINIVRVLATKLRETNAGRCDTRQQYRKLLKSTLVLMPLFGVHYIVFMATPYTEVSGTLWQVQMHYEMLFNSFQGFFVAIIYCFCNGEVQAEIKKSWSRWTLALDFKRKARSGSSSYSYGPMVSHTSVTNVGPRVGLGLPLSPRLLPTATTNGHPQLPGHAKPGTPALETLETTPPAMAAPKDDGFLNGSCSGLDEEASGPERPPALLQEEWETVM
Procedure, shortened: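 Signal increase flags agonism. GP2 cells, derived from HEK-293, express human PTHR1 and a GloSensor cAMP construct.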

[9] = target: T1, Tyrosine-protein phosphatase non-receptor type substrate 1 (Homo sapiens) + Leukocyte surface antigen CD47 (Homo sapiens); assay: CD47-SIRPalpha protein protein interaction - Alpha assay qHTS validation (AID 1347059);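 further: bead proximity luminescence from CD47 binding SIRPalpha after compound preincubation with SIRPalpha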
Procedure, shortened: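 SIRPalpha-biotin 25 nM + cpd, 30 min RT, dark; add CD47-His 12.5 nM, 30 min; add Ni-NTA/SAV beads 10 ug/mL, 30 min; AlphaScreen. Buffer PBS pH 7.4 + 0.05% IGEPAL CA-630. Non-biotinylated SIRPalpha as control inhibitor.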

[10] = qHTS of pediatric cancer cell lines to identify multiple opportunities for drug repurposing: Primary screen for TC32 cells (AID 1347089); further: nearly all actives have a fitted effect of over 60% in size
Procedure, shortened: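 TC32 cells, 500-1,000/well in growth medium, compound-treated 48 h at 37 °C; viability from CellTiter-Glo luminescence. Primary screen: MIPE 11-point (0.78 nM–46 µM final), NPC 8-point (0.59 nM–46 µM final); confirmatory at 11-point dilutions.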

[11] = qHTS of pediatric cancer cell lines to identify multiple opportunities for drug repurposing: Primary screen for DAOY cells (AID 1347090); further: series mostly up to about 46 µM; nearly all actives have a fitted effect of over 55% in size
Procedure, shortened: (§1)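 Viability measured as metabolically active cells via CellTiter-Glo luminescence following 48 hours of compound exposure, 11-point dilutions in confirmatory testing. 500-1,000 cells/well plated 5 hours before dosing; controls were DMSO and 2.3 µM bortezomib.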

[12] = qHTS of pediatric cancer cell lines to identify multiple opportunities for drug repurposing: Primary screen for SJ-GBM2 cells (AID 1347091)
Procedure, shortened: as §1

[13] = qHTS of pediatric cancer cell lines to identify multiple opportunities for drug repurposing: Primary screen for A673 cells (AID 1347092); further: nearly all actives have a fitted effect of over 45% in size
Procedure, shortened: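 A673 cells (500-1,000 cells/well) were treated 48 hours at 37 degrees C with compounds at 11-point (0.78 nM to 46 µM) or 8-point (0.59 nM to 46 µM) dilutions. Viability read by CellTiter-Glo luminescence; concentration-response curves fitted.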

[14] = qHTS of pediatric cancer cell lines to identify multiple opportunities for drug repurposing: Primary screen for SK-N-MC cells (AID 1347093); further: series mostly up to about 46 µM
Procedure, shortened: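 Metabolically active cells were quantified by ATP-dependent luminescence (CellTiter-Glo, 15 min at room temperature) following 48 h treatment. Cells had been plated at 500-1,000 per well and settled for 5 h beforehand.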

[15] = qHTS of pediatric cancer cell lines to identify multiple opportunities for drug repurposing: Primary screen for BT-37 cells (AID 1347094); further: series mostly up to about 57 µM
Procedure, shortened: (§2)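 Plated cells (500-1,000 per well, growth media) were allowed to settle for 5 hours, treated with compound dilutions for 48 hours, then lysed with CellTiter-Glo for 15 min at room temperature before luminescence reading.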

[16] = qHTS of pediatric cancer cell lines to identify multiple opportunities for drug repurposing: Primary screen for NB-EBc1 cells (AID 1347095)
Procedure, shortened: as §2

[17] = qHTS of pediatric cancer cell lines to identify multiple opportunities for drug repurposing: Primary screen for U-2 OS cells (AID 1347096); further: nearly all actives have a fitted effect of over 50% in size
Procedure, shortened: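 Viability after 48 h compound treatment at 37C, 500-1,000 cells/well, read as ATP luminescence with CellTiter-Glo. Primary screens used 11-point (MIPE, 0.78 nM-46 µM) or 8-point (NPC, 0.59 nM-46 µM) final concentrations; follow-up screens used 11-point dilutions.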

Measured: Potency

CCN1/C(=C/C(C)=O)Sc2ccc(OC)cc21
inactive: [1] | [2] | [3] | [4] | [5] | [6] | [7] | [8]

CCCCN(CC)c1nc(C)nc2c1c(C)cn2-c1c(C)cc(C)cc1C
inactive: [1] | [5] | [6] | [9]

C=CC(N)CCC(=O)O (stereo not drawn)
inactive: [1] | [2] | [3] | [4] | [5] | [6] | [7] | [9] | [8]

O=C(/C=C/c1ccccc1)NCCO
not listed: [2] | [3] | [4] | [6] | [7] | [8] | [9]
inactive: all other assays above

CCCCCCCCCCCCCCCC(=O)OC(C)C
not listed: [2] | [3] | [4] | [6] | [7] | [8] | [9]
inactive: all other assays above

O=C(OCc1ccccc1)c1ccccc1
not listed: [2] | [3] | [4] | [6] | [7] | [8] | [9]
inactive: all other assays above

c1ccc2sc(SN3CCOCC3)nc2c1
not listed: [2] | [3] | [4] | [6] | [7] | [8] | [9]
inactive: all other assays above

Nc1ccc(C(=O)O)c(O)c1
not listed: [2] | [3] | [4] | [6] | [7] | [8] | [9]
inactive: all other assays above

O=C(Nc1ccc(C(=O)O)c(O)c1)c1ccccc1
not listed: [2] | [3] | [4] | [6] | [7] | [8] | [9]
inactive: all other assays above

C[N+](C)(C)CCOP(=O)(O)OP(=O)([O-])OC[C@H]1O[C@@H](n2ccc(N)nc2=O)[C@H](O)[C@@H]1O
inactive: [1] | [2] | [3] | [4] | [5] | [6] | [7] | [9] | [8]

CCCCCCCCCCCC(=O)[O][Sn]([CH2]CCC)([CH2]CCC)[O]C(=O)CCCCCCCCCCC
not listed: [2] | [3] | [4] | [6] | [7] | [8] | [9]
inactive: all other assays above

C=CCN1C(=O)C(CC(C)C)NC1=S (stereo not drawn)
inactive: [1]

O=C(O)Cc1ccc(-c2ccccc2)cc1
not listed: [2] | [3] | [4] | [6] | [7] | [8] | [9]
inactive: all other assays above

Cc1ccc(C(=O)c2ccc(CC(=O)O)n2C)cc1
not listed: [2] | [3] | [4] | [6] | [7] | [8] | [9]
inactive: all other assays above

CN(CCCOc1ccc(Cc2ccccc2)cc1)CCC(=O)O
inactive: [1] | [5] | [6] | [7] | [9]

CC(N)C(=O)OC(C)(C)Cc1ccc(Cl)cc1 (stereo not drawn)
inactive: all assays above

CC(C)Cc1ccc([C@H](C)C(=O)O)cc1
inactive: [1] | [2] | [3] | [4] | [5] | [6] | [7] | [9] | [8]

Cc1c(N)c(=O)n(-c2ccccc2)n1C
not listed: [2] | [3] | [4] | [6] | [7] | [8] | [9]
inactive: all other assays above

CC(=O)[C@]1(O)Cc2c(O)c3c(c(O)c2[C@@H](O[C@H]2C[C@H](N)[C@H](O)[C@H](C)O2)C1)C(=O)c1c(O)cccc1C3=O
active: [1] 5.17 µM and 4.11 µM

O=C(Nc1ccc2c(c1)CCN(Cc1ncn[nH]1)C2)c1ccccc1-c1ccc(C(F)(F)F)cc1
inactive: [1] | [5] | [6] | [7] | [9]
